Assay [1] can be described thus: blockers of polyQ-driven CASP3 activation – cell-based (AID 1583). To be noted: polyglutamine-induced caspase-3 activation, cell assay; stronger effect = higher value;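 tested at 10 µM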.
Assay [2] in a line: yeast 75Q aggregation reduction – 75Q-TubU reporter (AID 1593). To be noted: Yeast 75Q polyglutamine aggregation reporter.
A short description of assay [3]: restoration of touch response, mutant HTT neurons – whole organism, C. elegans mechanosensory neurons, N-terminal huntingtin (AID 1599). To be noted: C. elegans polyQ-huntingtin mechanosensory neurons, stronger effect = higher value.
The nature of assay [4]: blockers of cytochrome c efflux from mitochondria – biochemical, purified mitochondria (AID 1603).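 Also: mouse liver mitochondria challenged with calcium chloride; signal normalized to the plate average as 100%.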 To be noted: stronger effect = lower value.
A short description of assay [5]: polyglutamine aggregate formation blockers (AID 1604). To be noted: polyglutamine-induced protein aggregation inhibition assay; stronger effect = higher value; tested at 2.5 µM.
A short description of assay [6]: glutamate transport activators, MN-1 cells, MN-1 cell line (AID 1612).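 Also: tested at 1 µM final; 0% = mean of DMSO vehicle wells on each plate; positive means more glutamate uptake than control and negative means less.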 The following applies: MN-1 motor neuron cells, stronger effect = higher value.
Assay [7] in a line: 75Q-TubH aggregate inhibition, S. cerevisiae, yeast (AID 1616). To be noted: S. cerevisiae 75Q-TubH polyglutamine aggregation suppression; stronger effect = higher value.
Assay [8] has as its system Neuropilin-2 / VEGF-C interaction (human). The experiment in a line: small molecules blocking Neuropilin-2/VEGF-C interaction – biochemical, microplate binding format, z-score (AID 743281; call rule not given here). To be noted: microplate NRP2/VEGF-C binding assay; stronger effect = lower value.
Assay [9] in a line: modulation of C. elegans fzo-1 (AID 1259413; call rule not given here;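 also: fzo-1 mutant C. elegans worms in liquid wells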). To be noted: C. elegans fzo-1 modulator screen, mean read-out; stronger effect = higher value.
For another assay, the system named is F380Y/beta1. In words: BK channel mutant inhibitors and activators – cell-based, U2OS BacMam, thallium flux, beta subunits, selectivity assay, profiling panel (AID 1259406).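 Also: initial slope of Thallos dye fluorescence rise after thallium is added; log ratio against the mean of 0.3% DMSO vehicle wells on the same plate.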 To be noted: U2OS BacMam BK variants, at 30 µM.
The test system of the next assay is F380Y/beta2Delta. Described as above. The following applies: U2OS BacMam BK variants, at 30 µM.
Another assay concerns F380Y/beta4. Described as above. To be noted: U2OS BacMam BK variants, at 30 µM.
The target in assay [10] is Calcium-activated potassium channel subunit alpha-1 (Homo sapiens) + Leucine-rich repeat-containing protein 26 (Homo sapiens) (UniProt Q12791+Q2I0M4). The assay is described as above. To be noted: U2OS BacMam BK variants, F380Y/Slo1WT/gamma1, at 30 µM.
Another assay has as its system R275C. Described as above. The following applies: U2OS BacMam BK variants, at 30 µM.
For the next assay, the system named is R275C/beta1. Described as above. The following applies: U2OS BacMam BK variants, at 30 µM.
A further assay deals with R275C/beta2Delta. Described as above. To be noted: U2OS BacMam BK variants, at 30 µM.
For the next assay, the system named is R275C/beta4. Described as above. The following applies: U2OS BacMam BK variants, at 30 µM.
The next assay relates to R275C/Slo1WT/beta2. The assay is described as above. The following applies: U2OS BacMam BK variants, at 30 µM.
The nature of assay [11]: compounds altering viability of human ES cells (AID 493140; call rule not given here;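 also: cells exposed to compounds for four days before counting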). To be noted: human embryonic stem cell survival screen; stronger effect = higher value.
Assay [12] can be described thus: galactose survival enhancers in mitochondrial complex I cybrids – cell-based, galactose medium, ATP luminescence, primary screen (AID 1645843;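 active = z-score of at least 1.8 in each of two replicates, scored against plate mean and spread of sample wells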;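 also: positive z means more ATP and so rescue of galactose-driven cybrid death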). The following applies: complex I mutant cybrid cells, 72 h, stronger effect = higher value.

Several values for one entry are separate records, joined by “and”; a condition that tells them apart may be missing. Equal values may be shown once. For part of these data: Potency and affinity values are given separately. Activity calls are given as the source filed them.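 The calls were made as follows, unless noted: active = thallium flux through the channel raised or lowered by more than 3 SD from vehicle-only wells, actives on both sides; inactive = the rest.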

We go through 10 compounds from PubChem BioAssay.

Chain of Calcium-activated potassium channel subunit alpha-1 (Homo sapiens) + Leucine-rich repeat-containing protein 26 (Homo sapiens) (Q2I0M4 whole entry, looked up, one chain of several): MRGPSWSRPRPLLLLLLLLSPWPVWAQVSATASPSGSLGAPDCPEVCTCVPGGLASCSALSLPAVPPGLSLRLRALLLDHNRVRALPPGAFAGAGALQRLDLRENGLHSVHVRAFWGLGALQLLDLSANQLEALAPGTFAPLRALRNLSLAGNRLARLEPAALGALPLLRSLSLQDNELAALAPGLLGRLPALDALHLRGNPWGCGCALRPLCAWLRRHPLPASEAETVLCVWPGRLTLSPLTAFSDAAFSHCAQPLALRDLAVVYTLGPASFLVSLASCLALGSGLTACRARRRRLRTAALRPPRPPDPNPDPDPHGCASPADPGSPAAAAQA

For the compound `C[C@@H]1O[C@@H](OC[C@H]2O[C@@H](Oc3c(-c4ccc(O)c(O)c4)oc4cc(O)cc(O)c4c3=O)[C@H](O)[C@@H](O)[C@@H]2O)[C@H](O)[C@H](O)[C@H]1O`, in assay [1], the inhibition came to 3.3%. Moreover, the score in [2] was 1.12. This compound also showed a rescue above control in [3] of 13.8. Besides, the cytochrome c release ratio in assay [4] amounted to 1.08. In addition, in [5], the inhibition of aggregation was 48.6%. For the same compound, in assay [6], the glutamate uptake change came out at 32.8%. Besides, the aggregation suppression score in assay [7] came to 0.985. For the same compound, the z-score in assay [8] is 0.702 (inactive). The mean signal in assay [9] was 242 (inactive). In addition, the log fold change Tl+ flux in the assay on F380Y/beta1 was 0.04 (inactive); in the assay on F380Y/beta2Delta, 0.0273 (inactive); with F380Y/beta4, -0.0248 (inactive); in [10], -0.026 (inactive); in the assay on R275C, 0.0426 (inactive); in the assay on R275C/beta1, -0.0081 (inactive). For the same compound, the results for the log fold change Tl+ flux with R275C/beta2Delta, in the assay on R275C/beta4 and in the assay with R275C/Slo1WT/beta2 were 0.00535 (inactive), -0.00112 (inactive) and 0.0255 (inactive), respectively.
For the compound `CCS(=O)(=O)CCn1c([N+](=O)[O-])cnc1C`, the survival in assay [11] is 3.33 (inactive). Also, the z-score in assay [8] was -0.45 (inactive); in [12], 0.655 (inactive) and 0.575 (inactive). For the same compound, in [9], the mean signal is 232 (inactive). In addition, the log fold change Tl+ flux is 0.0365 (inactive) in the assay with F380Y/beta1; -0.0231 (inactive) with F380Y/beta2Delta; -0.041 (inactive) in the assay on F380Y/beta4; -0.0103 (inactive) in assay [10]; 0.0103 (inactive) in the assay with R275C; -0.0101 (inactive) in the assay on R275C/beta1. For the same compound, the log fold change Tl+ flux with R275C/beta2Delta was -0.0183 (inactive); in the assay with R275C/beta4, -0.0453 (inactive); with R275C/Slo1WT/beta2 it was -0.0158 (inactive).
In the case of `CCCCCCCCCCC[C@@H](C[C@@H]1OC(=O)[C@H]1CCCCCC)OC(=O)[C@H](CC(C)C)NC=O`, the values for the z-score in [8] and in assay [12] were -1.43 (inactive) and 0.54 (inactive), respectively. Also, the mean signal in [9] is 258 (inactive). Further, the log fold change Tl+ flux in the assay with F380Y/beta1 was 0.0468 (inactive); in the assay with F380Y/beta2Delta it was 0.0435 (inactive); in the assay with F380Y/beta4 it was 0.0138 (inactive); in assay [10], 0.0135 (inactive); in the assay with R275C it was -0.0306 (inactive); in the assay with R275C/beta1, -0.0228 (inactive). The log fold change Tl+ flux in the assay with R275C/beta2Delta is -0.0121 (inactive); in the assay on R275C/beta4, -0.0426 (inactive); in the assay on R275C/Slo1WT/beta2 it was -0.00736 (inactive).
Consider `COc1cc([C@@H]2c3cc4c(cc3[C@H](O)[C@H]3COC(=O)[C@H]23)OCO4)cc(OC)c1OC`, for which, in assay [11], the survival is 0.917 (inactive). Further, the mean signal in assay [9] is 221 (inactive). Also, the z-score in assay [12] was 0.5 (inactive). In addition, the log fold change Tl+ flux with F380Y/beta1 is 0.00363 (inactive); in the assay with F380Y/beta2Delta, 0.00366 (inactive); in the assay with F380Y/beta4, 0.0253 (inactive); in assay [10], 0.0135 (inactive); in the assay on R275C, -0.0185 (inactive); in the assay on R275C/beta1 it was 0.0124 (inactive). For the same compound, the results for the log fold change Tl+ flux in the assay with R275C/beta2Delta, in the assay on R275C/beta4 and in the assay on R275C/Slo1WT/beta2 were 0.0291 (inactive), 0.0119 (inactive) and 0.00946 (inactive), respectively.
Take `O[C@@H](c1cc(C(F)(F)F)nc2c(C(F)(F)F)cccc12)[C@H]1CCCCN1`: in [9], the mean signal is 213 (inactive). In assay [12], the z-score is -1.5 (inactive). In addition, the log fold change Tl+ flux was 0.529 (active) in the assay on F380Y/beta1; 0.541 (active) in the assay with F380Y/beta2Delta; 0.648 (active) with F380Y/beta4; 0.167 (active) in [10]; 0.256 (active) with R275C; 0.641 (active) in the assay with R275C/beta1. Further, the log fold change Tl+ flux with R275C/beta2Delta is 0.366 (active); in the assay with R275C/beta4 it was 0.803 (active); in the assay on R275C/Slo1WT/beta2 it was 0.107 (inactive).
For the compound `OCCN1C[C@H](O)[C@@H](O)[C@H](O)[C@H]1CO`, the z-score in assay [8] was -1.24 (inactive). In addition, in assay [9], the mean signal was 232 (inactive). In addition, the log fold change Tl+ flux in the assay with F380Y/beta1 was -0.0621 (inactive); with F380Y/beta2Delta, -0.0041 (inactive); in the assay with F380Y/beta4, -0.0159 (inactive); in assay [10], -0.0394 (inactive); in the assay with R275C, -0.0048 (inactive); in the assay on R275C/beta1, -0.0736 (inactive). Besides, the log fold change Tl+ flux with R275C/beta2Delta was -0.00824 (inactive); in the assay with R275C/beta4, -0.031 (inactive); with R275C/Slo1WT/beta2, -0.0316 (inactive).
Regarding `O=C1[C@H](CC[C@H](O)c2ccc(F)cc2)[C@@H](c2ccc(O)cc2)N1c1ccc(F)cc1`, the z-score in [8] is -0.399 (inactive). In addition, the mean signal in assay [9] was 228 (inactive). Besides, the log fold change Tl+ flux with F380Y/beta1 is 0.33 (active); in the assay on F380Y/beta2Delta, 0.0773 (inactive); in the assay with F380Y/beta4 it was 0.106 (active); in [10], 0.0312 (inactive); with R275C, -0.0195 (inactive); in the assay with R275C/beta1, 0.416 (active). Also, the results for the log fold change Tl+ flux with R275C/beta2Delta, in the assay on R275C/beta4 and in the assay on R275C/Slo1WT/beta2 were 0.12 (active), 0.207 (active) and 0.0256 (inactive), respectively.
For `COc1cc(NC(C)CCCN)c2ncccc2c1` (centres undefined), the inhibition in assay [1] amounted to 18.8%. This compound also displayed a score in [2] of 1.79. In [3], this compound gave a rescue above control of 0. The cytochrome c release ratio in [4] was 0.68. The compound also came in with an inhibition of aggregation in [5] of 78.1%. The glutamate uptake change in assay [6] is -1.37%. In addition, the aggregation suppression score in assay [7] was 1.22. Moreover, in [11], the survival was 5.33 (inactive). In assay [9], the mean signal is 225 (inactive). In addition, the z-score in assay [12] is -1.43 (inactive) and -2.4 (inactive). The log fold change Tl+ flux was -0.102 (inactive) in the assay on F380Y/beta1; -0.141 (active) in the assay with F380Y/beta2Delta; -0.0853 (inactive) in the assay on F380Y/beta4; -0.0425 (inactive) in assay [10]; -0.164 (active) with R275C; 0.0817 (inactive) in the assay with R275C/beta1. Further, the log fold change Tl+ flux in the assay with R275C/beta2Delta is 0.0117 (inactive); with R275C/beta4, 0.0128 (inactive); in the assay with R275C/Slo1WT/beta2, -0.0635 (inactive).
Turning to `Nc1nc2ncc(CNc3ccc(C(=O)N[C@@H](CCC(=O)O)C(=O)O)cc3)nc2c(=O)[nH]1`, in assay [1], the inhibition is 15.9%. Also, the score in [2] was 1.02. Besides, in assay [3], the rescue above control is -0.86. In addition, in assay [4], the cytochrome c release ratio came out at 1.08. The compound also gave an inhibition of aggregation in assay [5] of 77.8%. For the same compound, the glutamate uptake change in assay [6] came to 0.74%. The aggregation suppression score in assay [7] was determined as 1.14. In addition, the mean signal in [9] was 246 (inactive). The z-score in assay [12] is -0.64 (inactive). Further, the log fold change Tl+ flux was -0.0026 (inactive) with F380Y/beta1; -0.000783 (inactive) in the assay on F380Y/beta2Delta; 0.025 (inactive) in the assay on F380Y/beta4; -0.00611 (inactive) in [10]; -0.0335 (inactive) with R275C; 0.00862 (inactive) in the assay with R275C/beta1. The log fold change Tl+ flux with R275C/beta2Delta is 0.0304 (inactive); in the assay with R275C/beta4, -0.0613 (inactive); in the assay on R275C/Slo1WT/beta2, -0.0318 (inactive).
In turn, `CCCSc1ccc2nc(NC(=O)OC)[nH]c2c1` came in with an inhibition in assay [1] of 25.8%. Also, the score in [2] was 0.16. This compound also registered a rescue above control in [3] of -16.6. In assay [4], the cytochrome c release ratio came to 0.88. In addition, in assay [5], the inhibition of aggregation is 11.8%. In addition, the glutamate uptake change in assay [6] came to 21.4%. In addition, the aggregation suppression score in assay [7] worked out at 0.174. In addition, the survival in assay [11] is 0.917 (inactive). The mean signal in assay [9] was 254 (inactive). In addition, the z-score in assay [12] was 0.56 (inactive) and -0.955 (inactive). The log fold change Tl+ flux in the assay on F380Y/beta1 is -0.0515 (inactive); in the assay on F380Y/beta2Delta it was 0.0117 (inactive); in the assay with F380Y/beta4, -0.0654 (inactive); in [10], -0.0345 (inactive); with R275C, 0.0372 (inactive); with R275C/beta1, 0.0301 (inactive). For the same compound, the log fold change Tl+ flux in the assay on R275C/beta2Delta is 0.0234 (inactive); in the assay with R275C/beta4 it was -0.0656 (inactive); in the assay with R275C/Slo1WT/beta2, -0.017 (inactive).
